The supplement of paper PMC9433436
± gives the standard deviation of the averaged measurements. In all, about 4,100 sequences were measured (“relative kcat/Km (krel) vs genomic leader AAAGAU”: median about 1.7, highest 2% from about 6.5 on). The list comes from a sample in which the highest values are over-represented; it also holds similar and randomly drawn sequences.

Biological target: T1, E. coli RNase P holoenzyme (M1 P RNA + rnpA protein) (UniProt P0A7Y8)
T1 sequence: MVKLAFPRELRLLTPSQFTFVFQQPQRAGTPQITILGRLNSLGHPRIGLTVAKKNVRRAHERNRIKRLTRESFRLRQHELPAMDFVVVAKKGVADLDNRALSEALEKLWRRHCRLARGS
Test: relative kcat/Km (krel) vs genomic leader AAAGAU (relative (reference leader = 1)); higher = faster RNase P cleavage
Description: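 HTS-Kin: a pool of ptRNA-Met (21C construct) with all 4096 combinations of 5' leader nucleotides N(-6) to N(-1) was processed in vitro by E. coli RNase P (P RNA + rnpA/C5 protein) under multiple-turnover conditions at 37 C, pH 8, 17.5 mM MgCl2. Residual substrate was Illumina-sequenced at several fractions reacted, and relative kcat/Km (krel) was computed by internal competition kinetics, calibrated to the genomic leader (AAAGAU = 1). The listed hexamer is the varied N(-6)..N(-1) leader (DNA letters), and it sits between a fixed 5' stem-loop flank (GCAUGCACGAAAGUGCGUGCUAUGAA) and the mature tRNA-Met starting GGCUACGUAGCUCAGUUGG. Two technical replicates are averaged.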

[1] = fraction of substrate reacted: ~26-29% (28.66% repeat 1, 26.4% repeat 2)
[2] = fraction of substrate reacted: ~9-10% (9.79% repeat 1, 9.1% repeat 2)
[3] = fraction of substrate reacted: ~13-16% (15.68% repeat 1, 13.17% repeat 2)

Sequence	relative kcat/Km [1]	relative kcat/Km [2]	relative kcat/Km [3]
GATCAT	5.17 ± 1.7	2.26 ± 0.96	3.62 ± 0.21
AATTTT	3.35 ± 1	2.36 ± 0.95	2.45 ± 0.43
TGTTGA	5.59 ± 2.1	2.15 ± 0.44	3.32 ± 1.3
TCAAAA	2.89 ± 1.2	2.12 ± 1.1	1.64 ± 0.34
TTGTAC	7.05 ± 2.9	3.78 ± 0.42	4.71 ± 1.3
TTCAAT	9.07 ± 3.9	4.1 ± 1.6	5.53 ± 0.71
GGTCAA	1.83 ± 1.1	0.981 ± 0.11	1.45 ± 0.14
CCCAAC	3.75 ± 1.1	2.26 ± 0.55	2.15 ± 0.29
ATGTTG	0.642 ± 0.16		
CTCGAC	9.16 ± 4.6	5.18 ± 1.3	6.72 ± 2.8
TCCAAA	7.85 ± 2.9	3.88 ± 1.2	5.16 ± 0.76
AGCCGC	4.02 ± 1.1	3.07 ± 1.3	2.5 ± 0.098
GCTGCC	0.965 ± 0.29	1.37 ± 0.5	0.461 ± 0.12
CTCCAT	8.48 ± 4	4.25 ± 0.86	5.67 ± 1.3
GGAAGA	3.83 ± 0.61	2.26 ± 0.31	2.24 ± 0.41
TTGTAG	3.78 ± 0.77	2.4 ± 1.1	1.92 ± 0.36
TCCATT	7.33 ± 3.2	4.11 ± 1.2	4.85 ± 1.2
GGTAAC	2.64 ± 1.5	1.47 ± 0.022	1.618 ± 0.0045
GCCCTC	3.98 ± 1.6	1.81 ± 0.28	2.28 ± 1.4
AATACC	1.56 ± 0.25	1.49 ± 0.43	1.431 ± 0.0097
TATCAT	7.37 ± 3.5	4.22 ± 1.9	5.02 ± 0.57
CGCGGA	1.41 ± 0.58	1.5 ± 1.2	1.39 ± 0.29
CGCTAG	3.4 ± 0.31	2.34 ± 1.3	2.43 ± 1
TTAATA	2.85 ± 1	1.94 ± 0.59	2.09 ± 0.08
GTATAC	6.65 ± 2.7	3.66 ± 2.2	4.72 ± 0.97
ATCCCG	1.86 ± 0.023	1.67 ± 1.4	0.83 ± 0.4

Sequence	relative kcat/Km [1]	relative kcat/Km [2]	relative kcat/Km [3]
CCCCCT	1.95 ± 0.15	2.27 ± 1.8	1.25 ± 0.29
AATTTA	2.33 ± 0.76	1.65 ± 0.69	1.63 ± 0.14
GCTGTC	0.9566 ± 0.0067	1.58 ± 0.93	0.624 ± 0.091
GGCGCT	1.43 ± 0.38	1.32 ± 0.23	0.701 ± 0.31
TATTCC	3.57 ± 1.4	2.05 ± 0.31	2.87 ± 0.33
ACCCAA	4.83 ± 1.9	2.3 ± 0.84	2.69 ± 0.25
CAGGGC	0.809 ± 0.4		0.734 ± 0.28
GGACGG	0.782 ± 0.17		
TAAGGT	3.06 ± 1.8		
TACTCT	7.13 ± 3.3	3.83 ± 0.27	4.7 ± 0.86
GGCGCA	3.02 ± 1.3	1.73 ± 0.44	2 ± 1.2
TTTTGT	2.01 ± 1.6		
GGGCTT	0.481 ± 0.22		
CTCTTA	6.21 ± 2.8	2.98 ± 0.098	4.69 ± 1.5
CACTCT	6.37 ± 2.3	3.97 ± 1.4	4.52 ± 0.75
GGTCAC	3.14 ± 0.83	2.53 ± 0.97	2.2 ± 0.29
CCACCG	1.08 ± 0.58		
TATTGC	6.68 ± 3.2	3.74 ± 1.7	4.4 ± 0.4
TGTCAT	6.84 ± 3.2	3.5 ± 1.3	4.28 ± 1.1
TTGCAC	3.33 ± 0.78	2.41 ± 1.3	2.27 ± 0.05
TCGGGC	1.18 ± 0.74		
GCCCAT	5.4 ± 1.5	3.07 ± 2.2	3.36 ± 0.14
CTGTTA	2.19 ± 0.06	2.76 ± 1.4	1.44 ± 1.1
CCAGTC	1.52 ± 0.37	2.41 ± 0.63	1.32 ± 0.76
ATTTTT	3.89 ± 1.3	2.48 ± 0.92	2.63 ± 0.22
CATTCA	2.76 ± 0.83	2.03 ± 0.96	2.26 ± 0.27

Sequence	relative kcat/Km [1]	relative kcat/Km [2]	relative kcat/Km [3]
CGACAT	4.82 ± 1.8	3.05 ± 0.3	3.54 ± 1.1
CCGTAT	5.94 ± 2.6	3.19 ± 0.25	4.32 ± 0.66
ATGGCA	1.01 ± 0.3		1.34 ± 1.2
GACTGC	4.88 ± 1.6	3.44 ± 0.14	3.38 ± 0.99
TGACAC	5.94 ± 2.2	3.63 ± 1.5	4.21 ± 0.43
TACCGC	6.03 ± 2.5	3.15 ± 1.3	4.16 ± 0.76
ATCAAG	3.87 ± 0.91		1.96 ± 0.14
ACCCGT	1.96 ± 1.4	1.55 ± 1.5	1.9 ± 1.9
TTCAGG	2.76 ± 0.9	1.31 ± 0.71	1.12 ± 0.87
AAGATT	2.06 ± 0.8	1.89 ± 0.21	1.82 ± 0.21
ATCTGC	6.13 ± 3	3.18 ± 0.4	3.94 ± 1.9
ATCTTG	2.716 ± 0.019		1.15 ± 0.053
GCACGT	0.727 ± 0.1		
CAGTCA	2.56 ± 1.5	1.56 ± 0.78	1.64 ± 1.4
CTATAG	3.4 ± 0.44	2.47 ± 1.2	1.823 ± 0.012
CTCAGC	7.11 ± 2.5	4.51 ± 1.9	5.37 ± 1.6
GGCGGC	0.914 ± 0.47		
TCGCAA	3.22 ± 0.85	2.14 ± 1.8	2.55 ± 0.15
TTCGGA	1.79 ± 1		
ATCTAG	5.72 ± 2.4	2.49 ± 0.96	3.16 ± 1
GTCTGA	6.97 ± 2.6	3.86 ± 1.8	4.82 ± 1.2
AGCAGC	3.24 ± 0.54	2.23 ± 0.55	2.28 ± 0.13
ACGGGT	1.35 ± 0.62		
GGCTTC	1.7 ± 0.44	0.513 ± 0.13	1.31 ± 0.14
CACAGT	1.95 ± 1.9		
TATCGA	6.39 ± 2.6	3.95 ± 1.2	4.7 ± 0.84

Sequence	relative kcat/Km [1]	relative kcat/Km [2]	relative kcat/Km [3]
ACAGAT	1.88 ± 0.26	0.729 ± 0.034	1.48 ± 0.42
CAGCAA	3.08 ± 1	2.5 ± 1.1	2.58 ± 0.032
TTAAGA	3.88 ± 1.5	1.95 ± 0.61	2.89 ± 0.47
GCTAGG	0.775 ± 0.23	1.3 ± 0.58	
TTGCAG	1.37 ± 0.19		
GTGCAC	1.98 ± 0.6	1.19 ± 0.29	1.29 ± 0.18
AACGTG	0.741 ± 0.57		
ACGCGA	2.07 ± 0.28	2.19 ± 0.79	1.29 ± 0.1
TACCGA	7.04 ± 2.7	2.83 ± 0.7	4.89 ± 1.1
CTATAT	7.37 ± 2.9	4.48 ± 1.6	5.55 ± 0.85
GTAGCC	2.13 ± 0.51	1.99 ± 0.12	1.48 ± 0.66
ATCTGG	1.46 ± 0.34	0.825 ± 0.53	
TAAGGC	2.44 ± 2.2	1.46 ± 0.72	
TTCTTA	7.98 ± 3.2	4.55 ± 1.2	5.9 ± 0.59
GACTAT	8.33 ± 3.5	4.87 ± 2	5.68 ± 1.6
CACTAC	8.23 ± 3.5	4.63 ± 0.25	6.82 ± 2.5
GTCTCG	4.3 ± 1.1	2.29 ± 1.9	2.35 ± 0.054
CACGAC	7.35 ± 3	3.62 ± 0.058	5.56 ± 2.7
GCGAAT	2.09 ± 0.45	0.964 ± 0.25	1.54 ± 0.49
CCATAA	3.58 ± 0.78	3.55 ± 1.6	2.67 ± 0.37
GTTACA	3.09 ± 1.2	1.9 ± 0.82	2.16 ± 0.12
CTCTTT	7.01 ± 3	3.59 ± 0.8	4.98 ± 1.2
TCCTCG	3.64 ± 0.61	2.35 ± 1.9	2.52 ± 0.14
GGCTTA	1.79 ± 0.95	1.58 ± 0.71	1.39 ± 0.29
